# Source: PubChem BioAssay
# Most compounds without a hit are left out; they make up all but 7.3% or so of the library.
# ELG1 genotoxic = qHTS screen for small molecules that induce genotoxicity in human embryonic kidney (HEK293T) cells expressing luciferase-tagged ELG1 | HEK293T ELG1-luciferase reporter, luminescence, 16 h | Potency, µM (titrated, usually from 46 µM), for inactives: top-dose activity change, positive = activation, usual class: activators | hit rate 1.3% among 330,000 | AID 504466, 2011; note: % of control where 0% means no effect; nearly all actives have a fitted effect of over 60% in size
#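 Genotoxicity was scored as increased ELG1-luciferase reporter signal, measured by ONE-Glo luminescence (30 min, room temperature). Compound or vehicle exposure of the HEK293T reporter cells lasted 16 hr at 37°C.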
# FLuc modulator = qHTS profiling assay for firefly luciferase inhibitor/activator using purifed enzyme and Km concentrations of substrates (counterscreen for miR-21 project) | purified FLuc, Km substrates, luminescence inhibition | AID 588342, 2011 | hit rate 6.9% among 360,000 | Luciferin 4-monooxygenase (Photinus pyralis), P08659 | Potency, µM (series often up to 57.5 µM), without a hit: at the top dose activity change, negative = inhibition, actives largely listed as inhibitors;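 note: plate controls were vehicle for no effect and reference inhibitor for full effect; nearly all actives have a fitted effect of over 55% in size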
# Target sequence (P08659 whole entry, looked up): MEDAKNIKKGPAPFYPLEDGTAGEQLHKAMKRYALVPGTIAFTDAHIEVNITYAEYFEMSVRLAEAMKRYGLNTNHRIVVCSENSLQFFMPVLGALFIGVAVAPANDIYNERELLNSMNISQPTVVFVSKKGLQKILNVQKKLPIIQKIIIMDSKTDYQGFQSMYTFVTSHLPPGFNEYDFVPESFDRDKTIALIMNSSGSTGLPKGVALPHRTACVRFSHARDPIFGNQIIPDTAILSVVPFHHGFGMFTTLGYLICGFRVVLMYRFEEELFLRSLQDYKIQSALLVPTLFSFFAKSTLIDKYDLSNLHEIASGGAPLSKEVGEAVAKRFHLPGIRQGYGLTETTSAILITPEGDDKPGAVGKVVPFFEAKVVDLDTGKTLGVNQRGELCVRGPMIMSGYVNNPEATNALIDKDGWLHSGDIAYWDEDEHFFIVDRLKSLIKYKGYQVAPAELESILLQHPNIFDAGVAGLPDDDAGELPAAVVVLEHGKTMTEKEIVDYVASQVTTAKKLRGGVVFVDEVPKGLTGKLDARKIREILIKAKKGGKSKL
#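 Purified P. pyralis luciferase (10nM final) with 10uM D-luciferin and 10uM ATP (Km levels) in 50mM Tris acetate pH 7.5, 10mM Mg acetate, 0.01% Tween-20, 0.05% BSA; qHTS 6-point titration, ~60 µM downward; luminescence read.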
# SMN2 splice enh = qHTS Assay for Enhancers of SMN2 Splice Variant Expression | HEK293 SMN2-luciferase splicing reporter, luminescence, 30-36 h | Potency, µM (titrated, usually from 46.1 µM), for the others: top-dose activity change, positive = activation, actives largely listed as activators | hit rate 2.8% among 210,000 | AID 1458, 2008; note: % of control where 0% means no effect; nearly all actives have a fitted effect of over 55% in size
#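 qHTS luciferase splicing reporter: luminescence rises when SMN2 exon 7 is included in transfected HEK293 cells. Compound exposure lasted 30-36 h at 37C, with 4.5 mM final sodium butyrate as control, followed by a ONE-Glo read.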
# Rab9 promoter act = qHTS Assay for Rab9 Promoter Activators. Huh7 Rab9 promoter-luciferase reporter, luminescence, 24 h. Potency, µM (titrated, usually from 9.22 µM), without a hit: at the top dose activation, negative = inhibition, actives largely listed as activators. hit rate 2.8% among 320,000. AID 485297, 2010; note: % of control where 0% means no effect; nearly all actives have a fitted effect of over 60% in size
#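 Steps: seed 1500 Huh7 Rab9-luc cells per well, rest 2 h at 37 °C; add compound in DMSO; incubate 24 h; add luciferase reagent, 10 min ambient; read luminescence.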
# NPC1 prom act = qHTS Assay for NPC1 Promoter Activators; Huh7 NPC1 promoter luciferase reporter, 24 h; Potency, µM (doses to about 9.22 µM), inactives show top-dose activation, actives largely listed as activators; hit rate 2.4% among 320,000; note: % of control where 0% means no effect; nearly all actives have a fitted effect of over 60% in size
#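 Luminescence read-out of NPC1 promoter-driven luciferase in stably transfected Huh7 cells; compounds delivered in DMSO and left 24 h at 37C, 5% CO2, qHTS titration format.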
# uPA generation = qHTS for Inhibitors of Cell Surface uPA Generation | Potency, µM (series often up to 38.3 µM), for the others: at the highest dose activity change, negative = inhibition, actives largely listed as inhibitors | cell surface uPA generation assay, qHTS | hit rate 0.31% among 330,000; active = well fitted inhibition curve with a large enough effect; inconclusive = small, poorly fitted or top-dose-only effect; inactive = no such curve, though single readings can be large or run the other way; tested in mouse RAW 264.7 cells; note: % is set by controls: 0 for no effect and ±100 for the full control effect; nearly all actives have a fitted effect of over 55% in size
# * = called active by the depositor; ? = inconclusive; / = not tested or not shown; [ ] = dose if it differs, or a comment. Unless noted, calls come from the whole dose curve; as a rule, active = well fitted curve in the direction sought with a large enough effect; inconclusive = small, poorly fitted or top-dose-only effect, or another doubt; inactive = no such curve, though single readings can be large; an effect the other way counts as inactive or inconclusive. Potency is the fitted concentration of half-maximal effect.
SMILES,ELG1 genotoxic,FLuc modulator,SMN2 splice enh,Rab9 promoter act,NPC1 prom act,uPA generation
O=[N+]([O-])c1ccc(COc2ccccc2/C=N/O)cc1,12.6%,?,15.8µM*,?,?,-3.1%
Cc1ccc(C)c(NC(=O)C(=O)NCCc2csc(-c3cccc(F)c3)n2)c1,/,-3.4%,/,/,/,/
N[C@@H](CSS(=O)(=O)O)C(=O)O,/,/,2.6%,/,/,/
CSc1ccccc1NC(=O)Nc1cccc(Cl)c1,1.0%,23.9µM*,19.1%,12.6%,11.4%,/
COC(=O)c1ccc(/C=C/C(=O)c2ccc(OC)c(OC)c2)cc1,2.5%,?,-5.4%,2.4%,-3.0%,-10.0%
O=C(Nc1ccc(-c2nc3ccccc3o2)cc1)c1cccnc1,?,2.69µM*,8.91µM*,1.58µM*,2.24µM*,-4.8%
Cn1c(C(=O)NCCc2ccccc2)cc2cc(S(=O)(=O)N3CCCCC3)ccc21,/,2.8%,/,/,/,/
Cc1c(C)n(CCO)c2ncnc(Nc3ccc(F)cc3)c12,?,19µM*,/,?,24.7%,-3.5%
COc1ccc(N/C=C2/Sc3ccccc3NC2=O)cc1,?,2.69µM*,12.6µM*,?,?,-19.6%
CC1CN/C(=C\C(=O)c2ccc(Cl)cc2)C(=O)N1 (stereo not drawn),?,2.39µM*,3.16µM*,0.501µM*,0.398µM*,-8.9%
COC(=O)c1cc(=O)n(Cc2ccco2)c(=Nc2ccc(F)cc2)s1,-1.2%,-0.2%,/,0.0%,1.1%,?
COc1ccc(NC(=O)c2cc3ccccc3o2)cc1OC,?,15.1µM*,/,?,6.9%,-3.8%
COc1ccccc1N1CCN(C(=O)C2CCN(S(=O)(=O)Cc3ccccc3)CC2)CC1,/,-2.3%,/,/,/,/
Cn1cccc1CNC(=O)Nc1ccccc1,?,19µM*,?,?,27.7%,/
CCCCn1c(=O)c2oc3ccccc3c2n(Cc2ccccc2C)c1=O,/,0.9%,/,/,/,/
CCOC(=O)CCSc1nc(C)c2cc(C)ccc2n1,18.4µM*,9.53µM*,-6.0%,22.0%,15.8%,-6.7%
Cc1ccc(CNC(=O)CSc2ncc(S(=O)(=O)c3ccc(Br)cc3)c(=O)[nH]2)cc1,/,6.75µM*,-1.5%,/,/,/
Cc1cc(/C=C2/NC(=O)NC2=O)c(C)n1-c1ccccn1,10.5%,21.3µM*,?,23.1%,16.9%,1.2%
CCN(CC)C(=O)Cn1cc(S(=O)(=O)CC(=O)N2CCOCC2)c2ccccc21,/,/,/,/,/,1.2%
Cc1csc(NC(=O)Cc2ccc(Cl)cc2)n1,/,/,/,/,/,2.2%
O=C(COC(=O)c1n[nH]c2ccccc12)c1ccc(F)c(F)c1,2.4%,9.53µM*,/,4.6%,6.5%,2.9%
O=C1C=C(Nc2ccccc2)c2ccccc2C1=O,-16.0%,?,-103.0%,-37.2%,-41.5%,-3.9%
COc1ccc(Cl)cc1NC(=O)Cn1c(=O)n(Cc2cccs2)c(=O)c2cccnc21,/,-6.8%,-6.2%,/,/,/
O=C(OCC#CCSc1nnc(-c2ccc(Br)cc2)o1)c1cccs1,8.0%,?,-44.8%,-2.0%,-4.7%,-16.9%
CC(=O)c1ccc(N2CCN(C(=O)CCC(=O)c3cccs3)CC2)cc1,-0.5%,2.9%,0.7%,0.0%,4.6%,2.2%
SMILES,ELG1 genotoxic,FLuc modulator,SMN2 splice enh,Rab9 promoter act,NPC1 prom act,uPA generation
COc1ccc(OC)c(C(=O)COC(=O)c2ccccc2O)c1,15.1%,12µM*,5.4%,-0.6%,24.1%,-2.3%
O=C(CSC(=S)N1CCSCC1)c1ccccc1,?,4.26µM*,12.6µM*,1.26µM*,1.26µM*,-6.0%
O=C(c1ccccc1-c1nc(-c2ccccc2Cl)no1)N1CCOCC1,2.5%,2.5%,/,1.3%,0.4%,3.6%
O=C(COC(=O)c1cccnc1Cl)c1ccc(Cl)cc1Cl,-0.5%,0.757µM*,-4.5%,-8.0%,-0.3%,/
Cc1ccc(-c2nc(N=Nc3ccc(O)cc3)n[nH]2)cc1,2.1%,8.49µM*,25.1µM*,-9.4%,4.7%,-1.8%
CN(C)c1ccc(CNc2ncnc3sccc23)cc1,-7.1%,-13.1%,/,-31.5%,-28.1%,5.4%
Cc1cc(C)c2nc(-n3nc(C)cc3N)cc(C)c2c1,?,1.2µM*,11.2µM*,?,12.5%,-2.3%
CCOc1ccccc1OCCCC(=O)Nc1nc2ccccc2[nH]1,6.4%,-1.3%,-4.1%,5.4%,8.3%,-9.9%
CCc1ccc(NC(=O)c2nn(-c3ccc(OC)cc3)c(=O)c3c2c2ccccc2n3C)cc1,/,-0.6%,11.9%,/,/,/
CSCc1ccc(C(=O)NCc2ccc(C)cc2)cc1,0.3%,?,-18.5%,-1.8%,-2.4%,-0.4%
O=C(O)c1ccc(CSc2nnc(-c3ccco3)o2)cc1,-0.9%,-10.5%,0.7%,-3.3%,-1.3%,-4.6%
Cc1cc(C(=O)CSc2n[nH]c(N)n2)c(C)n1C1CC1,4.0%,-19.5%,12.5%,26.7%,12.4%,-1.6%
O=C(COC(=O)c1ccc2ncsc2c1)Nc1ccc(OC(F)(F)F)cc1,10.8%,/,/,/,/,-2.3%
COc1cc(/C=N/NC(=S)Nc2cccc(C(=O)O)c2)cc(OC)c1OC,2.1%,23.9µM*,?,-1.1%,1.4%,2.9%
CN(CC(=O)Nc1cccc(F)c1)C(=O)c1cc(-c2ccccc2)nc2ccccc12,-5.2%,-14.0%,/,-6.0%,-1.8%,1.7%
COc1ccccc1CNC(=O)c1cnc2sc(N3CCCCC3)nn2c1=O,/,-6.1%,/,/,/,/
O=C1NCCN/C1=C\C(=O)c1ccc(Cl)cc1,?,10.7µM*,/,3.55µM*,1.58µM*,-3.5%
Cc1ccc(NC(=O)CN(C)C(=O)CNC(=O)c2sc3ccccc3c2Cl)cc1,16.4µM*,2.69µM*,/,25.2%,?,2.5%
Cc1ccc(CCNC(=O)c2ccc3c(c2)N(Cc2cccc(Cl)c2)C(=O)c2ccccc2S3(=O)=O)cc1,/,9.0%,/,/,/,/
Cc1ccc(C)c(CN2CCCN(Cc3ccc(F)cc3)S2(=O)=O)c1,/,0.3%,/,/,/,/
Cc1ccc(CNC(=O)c2ccc(Cn3cc(-c4ccc(C)cc4)nc3-c3ccncc3)cc2)cc1,?,10.7µM*,/,2.82µM*,?,-17.6%
COc1cc2c(cc1OC)C(c1ccc(-c3cc(Cl)ccc3Cl)o1)=NCC2,-25.9%,1.0%,-14.5%,-24.0%,-1.9%,-0.5%
COc1ccc(-n2nc(C(=O)NCC(=O)N3CCN(c4ccccc4F)CC3)c3ccccc3c2=O)cc1OC,5.7%,0.953µM*,/,28.4%,?,-6.9%
